# Assay results from PubChem BioAssay (NCATS).
# A number with no mark means an inactive call. Results filed as inconclusive are left out. Entries that show only a call come without a potency. Calls of active or inactive are those of the source. Unless noted, the call rests on the fitted dose curve; in most records, active means well fitted curve in the direction sought with a large enough effect; inconclusive means small, poorly fitted or top-dose-only effect, or another doubt; inactive means no such curve, though single readings can be large; an effect the other way counts as inactive or inconclusive.
# What was measured:
# [1] = qHTS to identify inhibitors of the type 1 interferon - major histocompatibility complex class I in skeletal muscle: primary screen against the NCATS Mechanism Interrogation Plate v5.0 (MIPE) Libary (AID 1347411); further: nearly all actives have a fitted effect of over 65% in size; further: potency means the concentration at half of the fitted maximal effect
# Method in brief: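 Immortalized human myoblasts (C25cl48) with HiBit knocked into endogenous HLA-B*08:01 were stimulated with 4 ng/ml IFN-beta and given compounds in 11-point 1:3 titration from 46 uM. After 24 h at 37 C, lytic HiBiT luminescence was read.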
# [2] = molecular target: Calcium and integrin-binding protein 1 (Homo sapiens) (UniProt Q99828); assay: Primary qHTS for Identification of Calcium Integrin Binding Protein 1 (CIB1) Competitor (AID 1508620);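 further: GST tagged CIB1 binding a fluorescein labelled alphaIIb integrin peptide tracer; top concentration of the series differs between compounds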
# Sequence of Calcium and integrin-binding protein 1 (Homo sapiens) (Q99828 whole entry, looked up): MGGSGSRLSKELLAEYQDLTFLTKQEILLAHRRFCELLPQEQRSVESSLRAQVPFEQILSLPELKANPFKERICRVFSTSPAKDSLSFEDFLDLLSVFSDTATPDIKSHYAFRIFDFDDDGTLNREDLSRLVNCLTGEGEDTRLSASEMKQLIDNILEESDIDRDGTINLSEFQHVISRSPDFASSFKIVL
# Method in brief: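 CIB1-GST (1 uM final) and compound incubated 15 min at room temperature before adding FITC-alphaIIb peptide tracer (100 nM final). Competition for binding read by fluorescence polarization (ex 480, em 540) after another 15 min at room temperature.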
# [3] = molecular target: Cytochrome P450 2D6 (Homo sapiens) (UniProt P10635); assay: Cytochrome P450 family 2 subfamily D member 6 (CYP2D6) small molecule antagonists: luciferase biochemical (cell-free) qHTS assay (AID 1645840; active means well fitted curve in the direction sought with a large enough effect in the repeat runs; an effect the other way counts as inactive or inconclusive; further: nearly all actives have a fitted effect of over 55% in size; further: potency means the concentration at half of the fitted maximal effect; on activity change, negative = inhibition: series mostly up to about 57 µM)
# Sequence of Cytochrome P450 2D6 (Homo sapiens) (P10635 whole entry, looked up): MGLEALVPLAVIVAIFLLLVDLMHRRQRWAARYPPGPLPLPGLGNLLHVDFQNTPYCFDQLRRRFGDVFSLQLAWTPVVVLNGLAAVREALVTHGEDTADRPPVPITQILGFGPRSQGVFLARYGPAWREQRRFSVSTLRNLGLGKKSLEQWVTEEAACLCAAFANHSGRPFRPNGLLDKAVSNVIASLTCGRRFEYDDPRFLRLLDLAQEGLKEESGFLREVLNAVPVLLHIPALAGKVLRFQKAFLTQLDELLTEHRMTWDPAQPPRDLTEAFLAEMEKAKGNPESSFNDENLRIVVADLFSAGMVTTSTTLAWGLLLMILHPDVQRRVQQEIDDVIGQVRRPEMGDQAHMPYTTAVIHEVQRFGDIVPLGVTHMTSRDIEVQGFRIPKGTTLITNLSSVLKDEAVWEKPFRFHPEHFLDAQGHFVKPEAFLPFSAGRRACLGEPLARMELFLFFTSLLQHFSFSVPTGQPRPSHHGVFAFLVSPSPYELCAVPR
# Method in brief: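 P450-Glo luminescent screen: recombinant CYP2D6 enzyme–proluciferin substrate mix preincubated with compound 10 min at room temperature, then NADPH regeneration added for 1 h at room temperature. Detection reagent added for 20 min; luciferin light read as relative luminescence units.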
# [4] = qHTS to identify inhibitors of the type 1 interferon - major histocompatibility complex class I in skeletal muscle: primary screen against the NCATS LOPAC collection (AID 1347405);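 further: lytic HiBiT luminescence reporting HLA-B protein level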; further: potency means the concentration at half of the fitted maximal effect
# Method in brief: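 CRISPR-engineered immortalized human myoblasts (C25cl48) with HiBiT fused to endogenous HLA-B*08:01, stimulated with 4 ng/ml IFN-beta. LOPAC compounds tested as a 7-point 1:4.3 titration (top 46 uM final), 24 h at 37 C; lytic HiBiT luminescence read.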
# [5] = qHTS for inhibitors of adenylyl cyclases using a fission yeast platform: a pilot screen against the NCATS LOPAC library (AID 1347410)
# Method in brief: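 Inhibition of GNAS-stimulated AC9 activity in S. pombe was inferred from derepression of a PKA-repressed fbp1-GFP reporter, measured as cytometric fluorescence after 18 h at 30C with compounds at up to 57 µM.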
# [6] = molecular target: Protein phosphatase 1D (Homo sapiens) (UniProt O15297); assay: RapidFire Mass Spectrometry qHTS Assay for Modulators of WT P53-Induced Phosphatase 1 (WIP1) (AID 1347424);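 further: amount of dephosphorylated VEPPL-S-QETFS peptide product formed by WIP1; series mostly up to about 63 µM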
# Sequence of Protein phosphatase 1D (Homo sapiens) (O15297 whole entry, looked up): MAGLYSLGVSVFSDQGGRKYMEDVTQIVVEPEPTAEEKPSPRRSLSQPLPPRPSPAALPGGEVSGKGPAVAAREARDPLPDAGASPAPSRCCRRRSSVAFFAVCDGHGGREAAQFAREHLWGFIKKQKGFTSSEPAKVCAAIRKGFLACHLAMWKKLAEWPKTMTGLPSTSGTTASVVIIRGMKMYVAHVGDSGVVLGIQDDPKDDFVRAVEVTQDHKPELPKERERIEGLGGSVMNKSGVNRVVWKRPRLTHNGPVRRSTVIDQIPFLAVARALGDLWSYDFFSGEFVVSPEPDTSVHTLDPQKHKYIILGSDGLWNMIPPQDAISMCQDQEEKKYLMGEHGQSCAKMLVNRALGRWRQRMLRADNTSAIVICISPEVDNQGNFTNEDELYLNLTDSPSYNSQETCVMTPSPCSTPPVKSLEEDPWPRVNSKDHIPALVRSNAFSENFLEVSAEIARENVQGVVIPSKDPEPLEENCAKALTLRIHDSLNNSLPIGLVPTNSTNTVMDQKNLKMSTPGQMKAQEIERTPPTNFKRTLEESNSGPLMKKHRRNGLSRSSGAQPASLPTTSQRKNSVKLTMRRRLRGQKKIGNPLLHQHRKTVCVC
# Method in brief: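 10 nM WIP1 + cpd, 1 h RT; + 2 uM VEPPL-pS-QETFS, 5 min RT; stop 0.5% formic acid; labelled product standard 1 uM; RapidFire MS. Buffer 50 mM Tris pH 7.5, 30 mM MgCl2, 1 mM TCEP.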
# [7] = molecular target: Protein phosphatase 1D (Homo sapiens) (UniProt O15297); assay: Rhodamine-PBP qHTS Assay for Modulators of WT P53-Induced Phosphatase 1 (WIP1) (AID 1347425)
# Method in brief: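 The read-out is the change in Rhodamine-PBP fluorescence (f1 - f0, ex 525/em 598 nm) as Pi is released, read each minute for 11 min. Final reaction: 5 nM WIP1, 10 uM phosphopeptide VEPPL-pS-QETFS, 10 uM Rh-PBP, 50 mM Tris-HCl pH 7.5, 30 mM MgCl2. Compound was preincubated with enzyme for 1 hour at room temperature.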
# [8] = Validation qHTS assay for inhibitors of Activation Induced Cytidine Deaminase (AID): UDG Counterscreen signal (AID 1347427)
# Method in brief: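 Counterscreen read of UDG activity (2 U/mL, 4/3x) in the FRET deamination format with AID (1 uM, 4/3x), DJC20/DJC23 substrates (250 nM, 4x), 4 h at room temperature. NaOH stop, fluorescence at 560 ex/665 em.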
# [9] = molecular target: Single-stranded DNA cytosine deaminase (Homo sapiens) (UniProt Q9GZX7); assay: Validation qHTS assay for inhibitors of Activation Induced Cytidine Deaminase (AID): AID signal (AID 1347429)
# Sequence of Single-stranded DNA cytosine deaminase (Homo sapiens) (Q9GZX7 whole entry, looked up): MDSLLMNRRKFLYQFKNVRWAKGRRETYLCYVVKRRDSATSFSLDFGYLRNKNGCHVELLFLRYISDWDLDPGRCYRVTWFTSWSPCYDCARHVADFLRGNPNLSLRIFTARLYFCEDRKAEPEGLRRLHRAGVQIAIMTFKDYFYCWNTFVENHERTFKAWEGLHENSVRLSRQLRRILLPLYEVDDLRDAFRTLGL
# Method in brief: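 FRET deamination assay: 1 uM AID (4/3x stock) with UDG, compound up to 114 uM, then 250 nM DJC20/DJC23 substrate (4x stock) for 4 hr at room temperature. NaOH added, 30 min; fluorescence read 540/590 nm.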
# [10] = molecular target: Calcium and integrin-binding protein 1 (Homo sapiens) (UniProt Q99828); assay: Validation qHTS for Identification of Calcium Integrin Binding protein 1 (CIB1) Competitor (AID 1508618)
# Method in brief: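 CIB1-GST (1 uM final) incubated 15 min at room temperature with compounds (up to 114 uM), then FITC-labelled alphaIIb peptide (100 nM) added. FP read (Ex 480/Em 540) after 15 min, pH 7.4 buffer containing 5 mM CaCl2.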
# [11] = Primary qHTS for small molecule stabilizers of the endoplasmic reticulum resident proteome: Secreted ER Calcium Modulated Protein (SERCaMP) assay (AID 1508630)
# Method in brief: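 GLuc-SERCaMP-expressing SH-SY5Y cells, pretreated 16 h with compound, are challenged with thapsigargin to empty ER calcium stores; after 4 h, coelenterazine is added directly to the medium and luminescence is imaged.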
# [12] = qHTS for Activators of p53 Stress Response Pathway screened against the NCATS CANVASS Library (AID 1347388); details: p53RE-bla HCT-116, beta-lactamase reporter, 16 h; further: potency means the concentration at half of the fitted maximal effect
# Method in brief: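 Beta-lactamase reporter driven by p53 response elements in HCT-116 cells, read as the 460 nm/530 nm emission ratio after CCF4 loading, following 16 h of exposure to an 11-point series. Cell viability was measured in the same wells by CellTiter-Glo luminescence.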
# [13] = qHTS assay for small molecule disruptors of mitochondrial membrane potential screened against the NCATS CANVASS Library (AID 1347389); details: HepG2 mitochondrial membrane potential, m-MPI red/green ratio, 1.5 h; further: potency means the concentration at half of the fitted maximal effect; nearly all actives have a fitted effect of over 60% in size
# Method in brief: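 HepG2 cells (2,000/well) plated overnight, then exposed to compounds in 11-point qHTS series for 1 h at 37C before 30 min Mito-MPS dye; depolarization read as fall in red aggregate (590 nm) to green monomer (535 nm) fluorescence.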
# [14] = qHTS for activators of Nrf2/ARE signaling pathway screened against the NCATS CANVASS Library (AID 1347391); further: nearly all actives have a fitted effect of over 60% in size
# Method in brief: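 ARE-bla HepG2 beta-lactamase reporter cells exposed to compounds for 16 h at 37C; CCF4 substrate 2 h, fluorescence at ex 405 nm, em 460/530 nm. Viability by CellTiter-Glo luminescence.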
# [15] = Vero-766 cells viability qHTS against the NCATS CANVASS Library: Counterscreen for Zika virus inhibition assay (AID 1347394); details: Vero 766 viability, CellTiter-Glo luminescence, 72 h; further: potency means the concentration at half of the fitted maximal effect; nearly all actives have a fitted effect of over 60% in size
# Method in brief: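 Counterscreen for toxicity: Vero 766 cells exposed 72 h to an 11-point compound series, viability by CellTiter-Glo.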
# [16] = Redox Reaction Profiling qHTS: Assay Interference Panel against the NCATS CANVASS Library (AID 1347401)
# Method in brief: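 Cell-free redox surrogate: 5 uM resazurin + 200 uM DTT, 50 mM HEPES pH 7.3/50 mM NaCl; cpds pinned, 11-pt qHTS; Ex525/Em598 read t0 and t=15 min, dark.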
smiles,measurement,setting,value
O=C(N[C@H]1CCC[C@H](CO)C1)C1CCN(c2nc3cc(Cl)c(-c4ccc(Cl)cc4)cc3o2)CC1,Potency,[1],inactive
same,Potency,[2],inactive
Cc1cc(-c2cc(OC(=O)c3ccccc3)ccc2Cl)cc2nnc(Nc3ccc(OCCN4CCCC4)cc3)nc12,Potency,[1],inactive
same,Potency,[2],inactive
Cc1c(NC(=O)c2cc3c(s2)CCCC3)cccc1-c1cn(C)c(=O)c(Nc2ccc(C3C(=O)N(C)CCN3C)cc2)n1 (configuration not stated),Potency,[1],inactive
same,Potency,[2],inactive
COc1c(C)cc(NC(=O)c2nn(Cc3ccc(F)cc3)c3c2CN(C(=O)c2ccc[nH]2)C[C@]3(C)C(N)=O)cc1C,"activity change, negative = inhibition",[1],-14.7% [at 8.44 µM]
same,Potency,[2],inactive
O=C([C@@H](Cc1cccc(C(F)(F)F)c1)NS(=O)(=O)c1cc(F)c2c(c1)CCNC2)N1CCCC1,Potency,[1],inactive
same,Potency,[2],inactive
C=CC(=O)Nc1ccc2ncnc(Nc3cccc(Br)c3)c2c1,Potency,[1],11.7 µM (active)
same,Potency,[2],inactive
C[C@H](CN(C)C)Oc1nc(Nc2cc3cccc(Cl)c3cn2)cnc1C#N,Potency,[1],inactive
same,Potency,[2],inactive
same,Potency,[3],0.674 µM (active)
CN[C@H]1CC[C@@H](c2ccc(Cl)c(Cl)c2)c2ccccc21,Potency,[4],28.2 µM (active)
same,outcome,[5],inactive
same,Potency,[6],inactive
same,outcome,[7],inactive
same,outcome,[8],inactive
same,outcome,[9],inactive
same,outcome,[10],inactive
same,Potency,[2],inactive
same,outcome,[11],inactive
same,Potency,[3],2.19 µM (active)
COC(=O)N1CC2(CC2)C[C@H](C(=O)NO)[C@H]1C(=O)N1CCN(c2ccccc2)CC1,Potency,[1],inactive
same,Potency,[2],inactive
CC(C)CC(=O)c1c(O)cc2c(c1O)C(CC(C)C)C1=C(O2)C(C)(C)C(=O)C(C)(C)C1=O (configuration not stated),Potency,[12],20.9 µM (active)
same,Potency,[13],3.31 µM (active)
same,outcome,[14],inactive
same,Potency,[15],6.6 µM (active)
same,outcome,[16],inactive
same,Potency,[2],inactive
Cc1cc2c(F)c(Oc3ncnn4cc(OCC(C)OC(=O)C(C)N)c(C)c34)ccc2[nH]1 (configuration not stated),Potency,[1],inactive
same,Potency,[2],inactive
CCCCNc1ncc(-c2ccc(CN3CCOCC3)cn2)c(NC2CCC(O)CC2)n1 (configuration not stated),Potency,[1],inactive
same,Potency,[2],inactive
CCCC(CCC)C(=O)Nc1ccn([C@@H]2O[C@H](CO)[C@@H](O)C2(F)F)c(=O)n1,Potency,[1],inactive
same,Potency,[2],inactive
same,Potency,[3],inactive
NCCOc1cc(C(=O)Nc2cc(OCCN)c3ccccc3n2)nc(C(=O)Nc2cc(OCCN)c3ccccc3n2)c1,Potency,[1],inactive
same,Potency,[2],inactive
same,Potency,[3],inactive
Cn1ncnc1[C@H]1c2n[nH]c(=O)c3cc(F)cc(c23)N[C@@H]1c1ccc(F)cc1,Potency,[1],inactive
same,Potency,[2],inactive
C[C@@H]1COCCN1c1cc(=O)n2c(n1)N(Cc1cncc(Cl)c1)[C@H](C(F)(F)F)CC2,Potency,[1],inactive
same,Potency,[2],inactive
CN1CCN(C2CCN(C(=O)Nc3cc(Oc4ccc(NC(=O)C5(C(=O)Nc6ccc(F)cc6)CC5)c(F)c4)ccn3)CC2)CC1,Potency,[1],20.8 µM (active)
same,Potency,[2],inactive
N#Cc1ccnc(Nc2cc(C3CCN(C4COC4)CC3)cc(N3CCC(F)(F)C3)n2)c1,Potency,[1],2.34 µM (active)
same,Potency,[2],inactive
NCCCC(=O)O,Potency,[4],inactive
same,outcome,[5],inactive
same,outcome,[8],inactive
same,outcome,[9],inactive
same,outcome,[11],inactive
CN1CCN(c2ccc(-c3cccc(CN4CCOCC4)c3)cc2NC(=O)c2c[nH]c(=O)cc2C(F)(F)F)CC1,Potency,[1],inactive
same,Potency,[2],inactive
Nc1nccc(-c2c(-c3ccc(F)cc3)ncn2C2CCCCC2)n1,Potency,[1],inactive
same,Potency,[2],inactive
same,Potency,[3],15.1 µM (active)
CCOC(=O)[C@@]1(CCCCCCOc2ccc(Cl)cc2)CO1,Potency,[1],inactive
same,Potency,[2],inactive
CC(C)(CNC(=O)c1cccc(-c2noc(C(F)(F)F)n2)c1)c1coc(-c2ccccc2)n1,Potency,[1],inactive
same,Potency,[2],inactive
C=CCNC1=C2C[C@@H](C)C[C@H](OC)[C@H](O)[C@@H](C)/C=C(\C)[C@H](OC(N)=O)[C@@H](OC)/C=C\C=C(/C)C(=O)NC(=CC1=O)C2=O,Potency,[1],0.829 µM (active)
Fc1ccc2[nH]ccc2c1-c1nc(N2CCOCC2)c2sc(CN3CCN(CC4CC4)CC3)cc2n1,Potency,[1],33 µM (active)
same,Potency,[2],inactive
CS(=O)(=O)Nc1cc2occ(NC=O)c(=O)c2cc1Oc1ccccc1,Potency,[1],inactive
COC1CCN(C(=O)c2cc(Cc3n[nH]c(=O)c4ccccc34)ccc2F)CC1,Potency,[1],inactive
same,Potency,[2],inactive
same,Potency,[3],inactive
